# Reference: ChEMBL document CHEMBL3988442, “University of Dundee, Small-Polar-MMV Screening Library” (2021)
# For part of these data: Entries with a potency or affinity are not part of this list.
# Columns and labels:
# Set-up in all cases: scale not given: direction of the effect not stated beside the values
# [1] = target: Protein translocase subunit SecA (Escherichia coli (strain K12)) (UniProt P10408); experiment: Assay to Identify E. coli SecA ATPase Inhibitors; type: functional; conditions: 30 µM
# [2] = target: T1, Ubiquitin-activating enzyme e1, putative (Leishmania donovani (strain BPK282A1)) (UniProt E9BSI1); experiment: Leishmania donovani Ubiquitin Activating Enzyme (LdE1); type: functional; conditions: 30 µM
# T1 sequence (whole entry): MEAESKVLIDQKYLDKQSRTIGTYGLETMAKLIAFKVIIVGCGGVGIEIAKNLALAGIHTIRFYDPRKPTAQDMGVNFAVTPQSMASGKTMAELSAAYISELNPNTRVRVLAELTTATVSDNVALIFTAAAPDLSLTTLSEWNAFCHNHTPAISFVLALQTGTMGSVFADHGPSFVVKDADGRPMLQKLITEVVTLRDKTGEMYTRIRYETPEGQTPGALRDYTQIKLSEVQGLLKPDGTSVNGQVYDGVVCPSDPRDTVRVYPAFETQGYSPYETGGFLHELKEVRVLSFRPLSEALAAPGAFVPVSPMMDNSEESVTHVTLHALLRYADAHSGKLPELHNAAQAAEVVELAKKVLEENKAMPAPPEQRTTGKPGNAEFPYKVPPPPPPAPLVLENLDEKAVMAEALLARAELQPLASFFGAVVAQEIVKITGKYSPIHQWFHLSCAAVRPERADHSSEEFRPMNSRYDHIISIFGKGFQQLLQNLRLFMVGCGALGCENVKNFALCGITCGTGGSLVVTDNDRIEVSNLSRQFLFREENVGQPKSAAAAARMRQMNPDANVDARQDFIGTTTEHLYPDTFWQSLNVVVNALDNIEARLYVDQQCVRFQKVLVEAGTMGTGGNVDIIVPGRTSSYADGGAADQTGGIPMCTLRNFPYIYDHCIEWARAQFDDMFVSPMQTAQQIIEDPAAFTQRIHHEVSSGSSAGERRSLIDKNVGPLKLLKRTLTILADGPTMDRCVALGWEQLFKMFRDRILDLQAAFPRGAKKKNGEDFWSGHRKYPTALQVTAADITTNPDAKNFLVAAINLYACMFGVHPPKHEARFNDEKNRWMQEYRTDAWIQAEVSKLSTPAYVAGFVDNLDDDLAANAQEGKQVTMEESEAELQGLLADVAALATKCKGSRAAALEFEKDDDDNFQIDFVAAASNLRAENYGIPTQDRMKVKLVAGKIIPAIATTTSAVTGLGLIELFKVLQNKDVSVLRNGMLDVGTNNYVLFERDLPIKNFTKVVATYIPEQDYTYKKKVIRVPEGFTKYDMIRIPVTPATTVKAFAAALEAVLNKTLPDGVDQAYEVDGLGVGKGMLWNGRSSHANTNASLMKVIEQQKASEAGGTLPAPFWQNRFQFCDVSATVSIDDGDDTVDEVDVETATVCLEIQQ
# [3] = target: Sialic acid-binding Ig-like lectin 9 (Homo sapiens) (UniProt Q9Y336); experiment: Hs-Siglec9 ALPHAscreen SOP 20170721; conditions: 10 µM
# [4] = test system: Trypanosoma cruzi; experiment: Trypanosoma cruzi phosphomannomutase and mannose-1-phosphate guanylyltransferase assay; type: functional; conditions: 10 µM
# [5] = target: T2, Arginase-2, mitochondrial (Homo sapiens) (UniProt P78540); experiment: in vitro enzyme assay to detect the production of urea directly proportional to the activity of Arginase II; type: functional; conditions: 33.3 µM; also: in the data most compounds retested in dose-response had high values
# T2 sequence (whole entry): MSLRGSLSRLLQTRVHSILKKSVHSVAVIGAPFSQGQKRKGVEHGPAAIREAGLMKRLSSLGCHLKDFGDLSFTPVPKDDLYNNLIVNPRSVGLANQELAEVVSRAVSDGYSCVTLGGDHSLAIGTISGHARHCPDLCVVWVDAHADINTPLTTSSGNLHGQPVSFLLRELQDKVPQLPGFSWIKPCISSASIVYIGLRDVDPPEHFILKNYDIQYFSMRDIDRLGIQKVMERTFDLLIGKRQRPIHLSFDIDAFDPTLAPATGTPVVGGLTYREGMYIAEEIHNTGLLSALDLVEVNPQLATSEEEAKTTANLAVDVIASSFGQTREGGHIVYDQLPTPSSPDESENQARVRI
# [6] = target: T3, Proteasome subunit beta (Trypanosoma cruzi) (UniProt O96673); experiment: Trypanosoma cruzi proteasome chymotrypsin-like activity (TcProtChymo) assay.; also: in the data most compounds retested in dose-response had high values; type: functional; conditions: 9.37 µM
# T3 sequence (whole entry): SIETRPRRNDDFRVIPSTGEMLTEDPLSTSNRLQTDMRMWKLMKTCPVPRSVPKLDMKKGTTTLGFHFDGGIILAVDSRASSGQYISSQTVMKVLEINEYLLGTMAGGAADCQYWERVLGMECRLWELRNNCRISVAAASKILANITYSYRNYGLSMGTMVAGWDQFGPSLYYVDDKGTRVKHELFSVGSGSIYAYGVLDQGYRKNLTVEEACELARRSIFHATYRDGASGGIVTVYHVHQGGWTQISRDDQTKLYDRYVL
# [7] = species on record: Homo sapiens; experiment: To identify inhibition of the IFN signalling (Jak-Stat) pathway via expression of an eGFP reporter gene under the control of an IFN-stimulated response element (ISRE) containing MxA promoter.; type: functional; conditions: 30 µM
# [8] = target: T4, Tyrosyl-tRNA synthetase, putative (Trypanosoma cruzi (strain CL Brener)) (UniProt Q4DSP6); experiment: Trypanosoma cruzi tyrosyl tRNA synthetase (TcYRS) _High Tyrosine SOP; type: functional; conditions: 30 µM; also: in the data most compounds retested in dose-response had high values
# T4 sequence (whole entry): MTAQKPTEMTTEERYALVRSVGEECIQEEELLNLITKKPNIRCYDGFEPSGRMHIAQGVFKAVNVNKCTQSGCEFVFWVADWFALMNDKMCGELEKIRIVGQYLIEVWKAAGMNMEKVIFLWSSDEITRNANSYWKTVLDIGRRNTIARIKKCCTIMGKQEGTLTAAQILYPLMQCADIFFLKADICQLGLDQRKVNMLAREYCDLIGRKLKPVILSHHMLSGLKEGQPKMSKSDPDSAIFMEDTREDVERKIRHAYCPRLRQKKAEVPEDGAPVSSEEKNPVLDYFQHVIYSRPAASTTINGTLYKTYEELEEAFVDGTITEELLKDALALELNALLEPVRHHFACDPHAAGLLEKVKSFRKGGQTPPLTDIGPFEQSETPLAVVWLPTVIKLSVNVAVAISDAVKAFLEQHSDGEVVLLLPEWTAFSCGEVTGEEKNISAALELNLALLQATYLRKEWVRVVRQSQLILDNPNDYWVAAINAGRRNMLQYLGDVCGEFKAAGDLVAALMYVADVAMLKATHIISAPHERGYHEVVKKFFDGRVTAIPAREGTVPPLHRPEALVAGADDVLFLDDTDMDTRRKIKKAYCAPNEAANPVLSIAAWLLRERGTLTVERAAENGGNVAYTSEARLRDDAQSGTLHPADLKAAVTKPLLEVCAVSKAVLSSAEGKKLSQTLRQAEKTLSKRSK
# [9] = target: T4, Tyrosyl-tRNA synthetase, putative (Trypanosoma cruzi (strain CL Brener)); experiment: Trypanosoma cruzi tyrosyl tRNA synthetase (TcYRS) SOP; type: functional; conditions: 30 µM
# [10] = target: Chromo domain-containing protein 1 (Saccharomyces cerevisiae (strain ATCC 204508 / S288c) (Baker's yeast)) (UniProt P32657); experiment: ScCHD-1 Enzyme Inhibition Assay; type: functional; conditions: 30 µM; also: in the data most compounds retested in dose-response had high values
# Chromo domain-containing protein 1 (Saccharomyces cerevisiae (strain ATCC 204508 / S288c) (Baker's yeast)), sequence (P32657 whole entry, the tested form may be a part): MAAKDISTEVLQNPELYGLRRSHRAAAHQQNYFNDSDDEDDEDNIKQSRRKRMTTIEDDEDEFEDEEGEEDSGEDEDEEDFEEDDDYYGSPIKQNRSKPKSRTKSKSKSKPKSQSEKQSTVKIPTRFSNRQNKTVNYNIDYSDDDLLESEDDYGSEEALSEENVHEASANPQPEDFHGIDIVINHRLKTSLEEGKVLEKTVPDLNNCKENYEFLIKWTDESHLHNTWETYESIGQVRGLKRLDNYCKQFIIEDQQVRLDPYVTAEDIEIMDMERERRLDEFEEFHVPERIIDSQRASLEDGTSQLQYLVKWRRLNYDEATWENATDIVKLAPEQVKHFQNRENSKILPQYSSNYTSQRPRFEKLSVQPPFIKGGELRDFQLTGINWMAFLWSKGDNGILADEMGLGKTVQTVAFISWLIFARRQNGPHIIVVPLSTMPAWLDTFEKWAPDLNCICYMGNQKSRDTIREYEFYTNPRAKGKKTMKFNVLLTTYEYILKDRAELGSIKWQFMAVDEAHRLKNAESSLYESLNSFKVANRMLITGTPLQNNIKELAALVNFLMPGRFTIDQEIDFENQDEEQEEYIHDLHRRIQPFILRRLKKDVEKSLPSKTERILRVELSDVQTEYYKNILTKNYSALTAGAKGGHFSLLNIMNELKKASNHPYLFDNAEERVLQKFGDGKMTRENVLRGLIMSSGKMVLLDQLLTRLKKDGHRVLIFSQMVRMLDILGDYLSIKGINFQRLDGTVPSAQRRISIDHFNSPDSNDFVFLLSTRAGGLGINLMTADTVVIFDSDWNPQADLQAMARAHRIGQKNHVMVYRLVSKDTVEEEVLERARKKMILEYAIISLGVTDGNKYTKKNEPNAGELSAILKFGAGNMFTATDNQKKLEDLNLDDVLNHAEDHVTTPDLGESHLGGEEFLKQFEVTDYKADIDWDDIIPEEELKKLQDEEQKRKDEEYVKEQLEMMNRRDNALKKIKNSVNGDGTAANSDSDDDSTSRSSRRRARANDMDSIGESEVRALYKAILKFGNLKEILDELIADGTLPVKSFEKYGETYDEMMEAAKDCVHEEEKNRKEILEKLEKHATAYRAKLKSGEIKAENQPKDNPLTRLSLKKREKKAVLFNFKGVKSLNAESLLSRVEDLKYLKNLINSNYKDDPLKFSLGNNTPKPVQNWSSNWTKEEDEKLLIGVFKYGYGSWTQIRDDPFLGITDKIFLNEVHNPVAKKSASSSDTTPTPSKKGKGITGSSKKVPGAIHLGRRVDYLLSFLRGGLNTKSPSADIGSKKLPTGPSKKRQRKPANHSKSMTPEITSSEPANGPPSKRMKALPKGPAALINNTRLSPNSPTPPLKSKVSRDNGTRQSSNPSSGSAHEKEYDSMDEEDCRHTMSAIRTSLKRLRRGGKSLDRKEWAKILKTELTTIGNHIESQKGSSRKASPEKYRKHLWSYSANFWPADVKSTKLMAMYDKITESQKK
# Protein translocase subunit SecA (Escherichia coli (strain K12)), sequence (P10408 whole entry): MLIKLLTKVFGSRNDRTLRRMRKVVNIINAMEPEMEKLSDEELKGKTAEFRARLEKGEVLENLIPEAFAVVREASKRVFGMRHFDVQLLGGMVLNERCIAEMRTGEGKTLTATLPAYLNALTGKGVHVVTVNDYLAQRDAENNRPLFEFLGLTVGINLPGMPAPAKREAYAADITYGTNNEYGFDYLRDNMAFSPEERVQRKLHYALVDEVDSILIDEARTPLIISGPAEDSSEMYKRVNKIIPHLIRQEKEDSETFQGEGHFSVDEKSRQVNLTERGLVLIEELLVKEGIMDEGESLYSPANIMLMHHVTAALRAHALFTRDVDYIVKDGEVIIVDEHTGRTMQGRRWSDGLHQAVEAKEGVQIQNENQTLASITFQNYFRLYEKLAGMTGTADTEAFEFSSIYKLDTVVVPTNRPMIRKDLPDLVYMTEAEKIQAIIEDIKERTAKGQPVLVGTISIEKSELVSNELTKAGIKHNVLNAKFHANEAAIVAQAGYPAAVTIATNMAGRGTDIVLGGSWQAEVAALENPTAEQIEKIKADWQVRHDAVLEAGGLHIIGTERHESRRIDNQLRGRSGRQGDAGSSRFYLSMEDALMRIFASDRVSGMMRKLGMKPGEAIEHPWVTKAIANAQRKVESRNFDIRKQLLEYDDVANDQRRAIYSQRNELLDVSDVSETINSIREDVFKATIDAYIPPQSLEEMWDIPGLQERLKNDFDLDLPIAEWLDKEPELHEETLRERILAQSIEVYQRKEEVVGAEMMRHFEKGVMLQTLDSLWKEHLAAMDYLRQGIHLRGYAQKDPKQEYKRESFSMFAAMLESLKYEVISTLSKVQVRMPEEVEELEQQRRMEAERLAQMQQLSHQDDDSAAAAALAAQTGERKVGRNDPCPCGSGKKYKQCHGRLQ
# Sialic acid-binding Ig-like lectin 9 (Homo sapiens), sequence (Q9Y336 whole entry): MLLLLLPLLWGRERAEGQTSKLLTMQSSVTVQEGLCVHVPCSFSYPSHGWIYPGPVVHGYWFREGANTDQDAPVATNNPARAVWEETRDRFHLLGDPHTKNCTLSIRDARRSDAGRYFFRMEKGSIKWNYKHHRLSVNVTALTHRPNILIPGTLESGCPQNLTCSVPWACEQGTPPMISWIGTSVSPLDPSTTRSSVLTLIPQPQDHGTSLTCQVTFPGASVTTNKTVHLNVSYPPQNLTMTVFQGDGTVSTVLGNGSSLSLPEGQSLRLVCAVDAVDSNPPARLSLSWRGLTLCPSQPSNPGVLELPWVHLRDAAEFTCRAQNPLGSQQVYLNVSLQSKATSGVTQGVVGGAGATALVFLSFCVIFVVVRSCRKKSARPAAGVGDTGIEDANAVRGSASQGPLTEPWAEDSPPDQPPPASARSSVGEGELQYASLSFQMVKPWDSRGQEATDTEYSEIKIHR
SMILES,Percent Effect [1] [%],Percent Effect [2] [%],Percent Effect [3] [%],Percent Effect [4] [%],Percent Effect [5] [%],Percent Effect [6] [%],Percent Effect [7] [%],Percent Effect [8] [%],Percent Effect [9] [%],Percent Effect [10] [%]
O=C(c1ccc(OCC2CC2)nc1)N1CCCC(n2cncn2)C1 (stereo not given),-1.42,10.3,-4.65,-3.1,7.79,9.13,19.1,5.26,13.2,-4.21
Cn1ncc2c1NC(=O)CC2c1ccc(O)cc1 (stereo not given),-7.41,0,-2.98,-8.63,-6.64,11.3,30.7,0.532,4.88,-4.05
Cc1ncc(-c2ccnc(N3CCCCC3)n2)c(=O)[nH]1,-0.483,8,1.07,-8.84,-0.887,9.07,21.2,0.526,5.13,-11.6
O=C(C1CCCC1)N1CCC2(CC1)COCCN2CC1CC1,-2.73,16.9,-2.04,-1.31,5.02,10,9.54,11.6,15,-9.88
CCC(O)CN1CCN(C(=O)c2sccc2OC)CC1 (stereo not given),0.313,7.79,10.4,2.24,-3.89,0.526,16.7,3.92,16.5,-3.7
CS(=O)(=O)N1CCC[C@]2(C[C@@H](Oc3ncccc3F)CO2)C1,-5.48,11.7,-6.01,-0.682,4.05,10.3,-0.297,12.1,12.8,1.06
Cc1occc1CNC(=O)N(CCCO)C1CCc2ccccc21 (stereo not given),-4.54,10.7,5.35,3.41,-1.77,4.33,16.1,2.63,7.69,-8.92
O=C(CSC1CCc2ccccc2NC1=O)NCCc1ccco1 (stereo not given),-1.93,18.9,2.64,3.98,11.5,18,16.5,3.72,17.1,-0.493
Cc1cnn(CC2CN(CC(=O)N(C)Cc3cccs3)CCO2)c1 (stereo not given),-1.07,5.33,-0.649,-5.82,9.31,13.8,11.2,2.63,2.56,-11.2
Cc1ncncc1C(=O)Nc1cnn(CC(=O)NC2CCCC2)c1,-3.38,20,2.3,2.96,-0.443,10.8,8.96,1.06,12.5,-20.3
CN(C)CC(=O)N1C[C@H]2CCC[C@@]2(COc2ccccn2)C1,-8.78,1.3,1.97,-2.82,-4.86,11.9,7.53,-0.526,5.13,-0.114
CCc1nc(C)c(C(=O)NCCN2CCC(C)CC2)s1,-2.31,-2.6,7.15,-4.1,-2.25,-6.84,9.62,0.98,11.8,-2.04
